HTR1A agonist: agonists of human 5-HT1a serotonin receptor; CHO 5-HT1a Ga15 NFAT-bla reporter, FRET ratio; 0% basal, 100% maximal reference agonist; 0.56% of 65,000 active; activation, % at 10 µM;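 active = activation above the screen-wide mean activation plus 3 SD, cut at about 19% in these data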;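 also: 0% = DMSO wells and 100% = 5-CT at EC100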
HTR1E antagonist: blocks the human 5-HT1E serotonin receptor; CHO 5-HT1E Ga15 NFAT-bla reporter, FRET, antagonist; 0.99% of 65,000 active; inhibition, % at 6 µM; P28566;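 active = inhibition above a set limit, the mean inhibition across every tested compound plus 3 SD, cut at about 29% in these data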;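 also: signal is the 460 over 535 nm emission ratio of beta-lactamase substrate; 0% = agonist plus DMSO wells and 100% = wells without agonist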
5HT1a antag: 5-HT1a (human) receptor antagonism; CHO 5-HT1a Ga15 NFAT-bla reporter, antagonist mode; inhibition, % at 10 µM; 0.68% of 62,000 active; AID 612;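 active = inhibition above the mean of all tested compounds plus 3 SD, cut at about 43% in these data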;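 also: receptor stimulated by 5-CT agonist at 100 nM near EC80; beta-lactamase reporter measured by ratiometric fluorescence of a cleavable substrate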
5HT1E ag: 5-HT1E (human) receptor agonism | P28566 | CHO 5-HT1E Ga15 NFAT-bla reporter, FRET; 0% DMSO wells, 100% control agonist wells | activation, % at 6 µM | 0.69% of 65,000 active | AID 574;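 active = activation above a set limit, the screen-wide mean activation plus 3 SD, cut at about 8.5% in these data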;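 also: 100% = positive control agonist at 1 µM giving full maximal response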
HER2 expr 66K: inhibitors of human Her2 kinase expression | P04626 | SKBR-3 HER2 protein level, AlphaScreen, 18-24 h; hits give low values | HER2 level % of control, % at 10 µM | 0.69% of 65,000 active;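 active = HER2 level under 5% of the carrier-only control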;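 also: 100% = DMSO carrier and 0% = 500 nM PU-H71 HSP90 inhibitor; lower value means stronger loss of Her2 protein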
Target sequence (P04626 whole entry, looked up): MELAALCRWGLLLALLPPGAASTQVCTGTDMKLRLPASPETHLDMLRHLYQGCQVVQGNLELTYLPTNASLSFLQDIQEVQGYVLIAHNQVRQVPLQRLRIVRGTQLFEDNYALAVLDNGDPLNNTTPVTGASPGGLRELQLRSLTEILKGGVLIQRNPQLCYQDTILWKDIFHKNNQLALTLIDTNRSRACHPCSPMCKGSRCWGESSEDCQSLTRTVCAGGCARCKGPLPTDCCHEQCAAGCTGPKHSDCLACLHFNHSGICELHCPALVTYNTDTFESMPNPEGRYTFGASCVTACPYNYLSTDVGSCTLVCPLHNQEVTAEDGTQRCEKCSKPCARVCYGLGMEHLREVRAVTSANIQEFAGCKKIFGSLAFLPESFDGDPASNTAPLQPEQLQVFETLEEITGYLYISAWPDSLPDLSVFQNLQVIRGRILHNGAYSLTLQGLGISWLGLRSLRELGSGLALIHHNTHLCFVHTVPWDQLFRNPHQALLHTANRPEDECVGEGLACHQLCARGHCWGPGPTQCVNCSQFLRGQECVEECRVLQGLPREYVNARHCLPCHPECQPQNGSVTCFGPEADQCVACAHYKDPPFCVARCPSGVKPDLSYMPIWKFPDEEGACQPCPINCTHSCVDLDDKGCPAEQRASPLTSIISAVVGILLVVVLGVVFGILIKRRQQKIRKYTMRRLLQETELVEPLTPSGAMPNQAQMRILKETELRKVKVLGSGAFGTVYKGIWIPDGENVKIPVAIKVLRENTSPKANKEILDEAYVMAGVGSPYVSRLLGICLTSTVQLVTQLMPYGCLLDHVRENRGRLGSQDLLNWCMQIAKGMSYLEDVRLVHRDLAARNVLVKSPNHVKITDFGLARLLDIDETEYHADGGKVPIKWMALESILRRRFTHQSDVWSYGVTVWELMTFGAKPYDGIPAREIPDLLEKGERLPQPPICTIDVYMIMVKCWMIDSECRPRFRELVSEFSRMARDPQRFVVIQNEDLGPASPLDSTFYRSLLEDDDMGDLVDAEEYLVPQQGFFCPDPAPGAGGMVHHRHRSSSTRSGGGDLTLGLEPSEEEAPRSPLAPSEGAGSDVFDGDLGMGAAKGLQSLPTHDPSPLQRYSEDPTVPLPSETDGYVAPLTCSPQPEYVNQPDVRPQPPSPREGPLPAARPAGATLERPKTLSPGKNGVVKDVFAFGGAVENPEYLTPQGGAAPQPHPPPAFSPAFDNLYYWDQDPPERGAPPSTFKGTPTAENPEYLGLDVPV
An asterisk follows results filed as active; . = no result given. Compounds with a hit are over-represented: about 3% of the library has one in this group of screens.

SMILES	HTR1A agonist	HTR1E antagonist	5HT1a antag	5HT1E ag	HER2 expr 66K
CCn1c(COc2ccccc2C)nnc1SCC(=O)CC(=O)Nc1ccccc1	2.6	5.2	15.0	0.2	94.1
Cc1cccc(OCc2nc(C#N)c(NCc3ccc4c(c3)OCO4)o2)c1	-0.9	6.3	42.9*	-0.1	60.0
CCOc1ccc(C(C)=O)cc1N1C(=O)C2C3C=CC(O3)C2C1=O (configuration not stated)	-2.3	39.3*	60.5*	0.4	70.0
CN(C)CC(C(=O)c1ccccc1)c1ccccc1 (configuration not stated)	-4.8	74.3*	76.0*	-0.1	-55.0*
CCc1cc(-c2[nH]ncc2-c2ccc3c(c2)OCO3)c(O)cc1O	-4.0	15.3	33.0	-0.4	-1.1*
CCNc1ccc(C(=O)OCC)cc1NC(=O)c1cccc(S(=O)(=O)N2CCOCC2)c1	-2.2	6.2	6.3	-1.3	85.0
COc1ccc(OC)c(CNc2nc3ccccc3n2CCN2CCCCC2)c1	-0.7	-1.0	28.9	-0.4	33.5
COC(=O)c1sc2ccccc2c1C(=O)OC	-2.8	2.3	2.2	10.9*	83.9
NCC[C@H](O)C(=O)N[C@@H]1C[C@H](N)[C@@H](O[C@H]2O[C@H](CN)[C@@H](O)[C@H](O)[C@H]2O)[C@H](O)[C@H]1O[C@H]1O[C@H](CO)[C@@H](O)[C@H](N)[C@H]1O	.	.	.	.	107.5
COc1cc2c(cc1OC)C1=C(C#N)CN(CC(=O)O)CN1CC2	0.2	32.7*	5.0	-0.9	121.6
O=C(O)C1CCCCC1C(=O)NCCc1c[nH]c2ccccc12 (configuration not stated)	21.6*	14.0	-6.2	98.9*	95.6
O=C(C1CCC(=O)N1Cc1ccccc1Cl)N1CCN(c2ccc(F)cc2)CC1 (configuration not stated)	-0.5	-7.0	1.2	-0.1	99.6
Cc1ccc(-n2ncc3c(N4CCN(c5ccccc5)CC4)ncnc32)c(C)c1	1.2	51.4*	.	0.9	106.8
CC(NS(=O)(=O)c1ccccc1)C(c1cccs1)N1CCN(C)CC1 (configuration not stated)	0.7	3.2	1.2	-0.5	90.1
CC(C)(C)c1cc(C(c2cccnc2)N2CCN(CCO)CC2)cc(C(C)(C)C)c1O (configuration not stated)	-4.7	4.2	32.5	-0.1	-15.2*
COc1cccc(OC)c1OCC(O)CN1CCN(c2ccccc2)CC1 (configuration not stated)	-2.5	-0.8	45.4*	1.5	130.0
NC(=O)CCc1c[nH]c2ccccc12	-1.1	1.2	9.5	1.1	104.6
CCC(Sc1nc(=O)cc(N)n1-c1ccccc1)C(=O)Nc1ccc(Cl)cn1 (configuration not stated)	5.6	-6.2	-4.1	0.2	98.0
Nc1nc2c3ccccc3nc(Cc3ccccc3)n2n1	-1.3	8.6	-11.0	0.4	110.5
CCCCn1c(SCc2cc(=O)[nH]c3ccccc23)nc2c1c(=O)n(C)c(=O)n2C	-3.1	-8.0	-18.4	0.1	104.8
CC1CCCN(C(=O)Cn2c(-c3nonc3N)nc3ccccc32)C1 (configuration not stated)	-0.9	3.5	15.6	1.0	-23.7*
Cc1ccc(S(=O)(=O)c2c(C)nn(C(C)(C)C)c2OC(=O)c2ccc(Br)o2)cc1	-3.7	-12.7	37.1	-0.1	4.1*
CC(=O)N1CCc2cc(S(=O)(=O)CCC(=O)N3CCN(C(=O)c4ccco4)CC3)ccc21	-1.1	31.2*	2.4	-0.4	150.3
Cc1cccc(-n2nc3c(c2NC(=O)CCC2CCCCC2)CS(=O)C3)c1C (configuration not stated)	-0.8	-0.6	18.8	-1.0	61.0
CCCCOC(=O)Nc1cc(OC)c(Cl)cc1OC	-2.5	-5.2	7.6	-0.8	77.0
SMILES	HTR1A agonist	HTR1E antagonist	5HT1a antag	5HT1E ag	HER2 expr 66K
Cc1nn(CC(=O)Nc2cccnc2N2CCOCC2)c(=O)c2ccccc12	-0.3	-3.5	3.3	-0.8	81.0
CCC1CCCCN1c1nc2c(c(=O)n(C)c(=O)n2C)n1CCSc1nc2ccccc2o1 (configuration not stated)	-1.1	-1.3	-7.4	0.1	100.7
CCn1c(=O)c(C(=O)Nc2nc3ccccc3[nH]2)c(O)c2ccccc21	-2.0	64.2*	56.9*	3.1	0.9*
Cc1nc(SCC(=O)NCc2ccco2)c2c(C)c(C)sc2n1	-0.6	5.7	-5.5	0.3	80.6
O=S(=O)(NC(=NC1CCCC1)C(F)(F)F)c1ccccc1	-1.6	-4.7	-0.9	0.5	136.3
CCCN1CCN(CCCNC(=O)c2cc3c(=O)n(C)c4ccccc4c3n2C)CC1	3.2	7.1	8.2	0.5	95.1
O=C(CSc1nc2ccccc2c(=O)n1CC1CCCO1)NCC1CCCO1 (configuration not stated)	0.2	-2.9	-1.4	0.0	86.3
COc1ccccc1N1CCN(CC(O)c2ccc3cc[nH]c3c2)CC1 (configuration not stated)	6.2	21.0	87.2*	2.5	104.6
CCOC(=O)c1ccc(NS(=O)(=O)c2cnc[nH]2)cc1	-5.3	-4.0	-2.6	0.3	123.6
O=c1[nH]c(CSc2nnc(-c3ccncc3)n2Cc2ccco2)nc2ccccc12	0.2	5.9	-6.7	0.6	112.9
CCN1C(=O)c2ccccc2S(=O)c2ccc(C(=O)NCCCN3CCCC3=O)cc21 (configuration not stated)	-0.2	30.0*	9.1	-1.3	98.1
CC1(C(=O)O)CCC(C(=O)N2CCOCC2)C1(C)C (configuration not stated)	-2.7	-9.0	-5.9	1.0	97.7
Cc1nn(-c2ccc(F)cc2)c2nc(N)c(C#N)c(-c3cccs3)c12	3.4	35.5*	29.1	-1.7	50.1
Nc1nc2ccc(OC(F)(F)F)cc2s1	23.7*	14.8	.	0.5	86.8
CCOC(=O)Cn1nnnc1C(CC)N(Cc1cccs1)Cc1cc2ccc(OC)cc2[nH]c1=O (configuration not stated)	1.2	-0.5	2.4	0.3	-9.3*
CC(=O)c1c(C)nn(C(=O)N2CCOCC2)c1C	-1.6	-9.7	-24.0	0.2	108.1
NC(=O)c1cnccn1	.	.	.	.	96.1
COc1ccc(CC(=O)Nc2c3c(nn2-c2cccc(C)c2C)CS(=O)C3)cc1OC (configuration not stated)	0.9	22.9	-9.8	-0.8	105.5
Cc1ccc(-n2ncc3c(=O)n(CC#N)cnc32)cc1	-2.3	-0.9	5.6	-0.2	136.1
Cc1cccc(-c2nc(CSCC(=O)N3CCN(Cc4ccc5c(c4)OCO5)CC3)c(C)o2)c1	-1.2	6.0	12.7	0.3	80.3
O=S(=O)(CCN1CCN(C(c2ccccc2)c2ccccc2)CC1)C(F)(F)F	-0.4	7.4	10.8	-0.6	-2.0*
CCc1c(C)nc2cc(-c3cc(OC)cc(OC)c3)nn2c1N1CCCC1	-0.4	21.4	26.0	-0.2	74.9
CSc1cccc(NC(=O)c2ccco2)c1	-1.0	11.7	30.2	-0.8	63.2
COc1ccc(CC(=O)Nc2c3c(nn2-c2cccc(C)c2C)CS(=O)C3)cc1 (configuration not stated)	1.4	-0.4	0.1	19.1*	118.5
Cc1nc(N2CCN(C)CC2)c2c(C)c(C(=O)Nc3ccc(F)cc3)sc2n1	0.5	-8.5	-7.9	20.3*	80.1
CSc1oc(-c2ccccc2)nc1S(=O)(=O)c1ccc(C)cc1	-1.0	6.4	19.7	-1.7	96.2
